Compounds without any hit were thinned out: in the full panel of roughly 83,000, 20% have a hit.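 Percent growth is the endpoint: 0 to 100 indicates growth inhibition (40 means 60% inhibition), 0 means no net growth, and negative values indicate cell death.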 Unmarked numbers belong to inactive results. Activity calls are given as the source filed them.
Test system: HCT-116 colon
Assay: NCI-60 one-dose screen, 48 h (100 = growth as untreated, 0 = no growth, -100 = all killed)
Settings: 10 µM unless noted
Method: Growth inhibition of the HCT-116 human tumor cell line is measured as a screen for anti-cancer activity. Cells are grown in 96 well plates and exposed to the test compound for 48 hours. Compounds are tested at a single concentration, which is 10^-5 M for most compounds. The reported endpoint is percent growth (GI% or GIPRCNT), where numbers from 0 - 100% represent growth inhibition, and numbers from -100% - 0 represent cell death. For example, a value of 40 represents 60% growth inhibition. A value of 0 means no net growth occurred over the course of the experiment. A value of -40 indicates 40% of cells at the beginning of the experiment died by the end of the experiment. A value of -100 means all cells are dead at the end of the experiment.
NCI-60 Human Tumor Cell Lines Screen was performed using the standard one-dose NCI protocol, which is described in more detail at https://dtp.cancer.gov/discovery_development/nci-60/default.htm.
Compounds with GIPRCNT values below 10 were considered active. Activity score was based on GIPRCNT using the following formula: […]
Score is 0 for GIPRCNT values of 100 or above, 50 for GIPRCNT values of 0, and 100 for GIPRCNT values of -100.

Structure (SMILES)	growth
Cn1cc(-c2cc3nc(-c4cn(C)c5ncccc45)cc(N)n3n2)c2cc(Cl)ccc21	-94.4% (active)
Cc1cc2c(cc1Cl)C(=O)/C(=C/c1ccc(F)cc1)O2	73.5%
N#Cc1ccc(/C=N/NC(=O)c2[nH]c3ccc(Br)cc3c2-c2ccccc2)o1	1.43% (active)
COc1cc(/C=C/C(=O)c2ccc(C)cc2)ccc1Oc1nc(Nc2ccc(F)cc2)nc(N(C)C)n1	-80.3% (active)
COc1ccc(C(=O)/C=C/c2cccc(Cl)c2)cc1S(N)(=O)=O	-64.2% (active)
COc1cc2c(c(OC)c1OC)C(=O)CC(c1cccc(NC(=O)[C@@H](N)CC(C)C)c1)O2 (stereo not given in full)	101%
CC(=O)Nc1cccc(-c2nc3cc(-c4ccc(O)cc4)ccc3n2C)c1	45.7%
Cn1cc(-c2cc3nc(-c4c[nH]c5ccc(Cl)cc45)cc(N)n3n2)c2ccccc21	-88.3% (active)
O=C(NNc1nc2cc(F)ccc2n2c(CN3CCCCC3)ccc12)c1cnccn1	-86.9% (active)
Cc1ccc(-c2nc(C#N)c(S(=O)(=O)N3CCN(S(=O)(=O)c4ccccc4)CC3)o2)cc1	-81.4% (active)
COc1ccc(C(=O)/C=C/c2ccc(OCc3ccc(F)cc3)c(OC)c2)cc1OC	8.63% (active)
COc1cc(NC(=O)c2cccc(C3CCc4c(cc(OC)c(OC)c4OC)O3)c2)cc(OC)c1OC (stereo not given)	8.03% (active)
O=C(O)c1cccc(-c2ccc(/C=N/NC(=O)c3[nH]c4ccc(Br)cc4c3-c3ccccc3)s2)c1	31.5%
O=C(Cn1c2c(sc1=O)[C@H]1[C@@H](O)[C@@H](O)[C@H](O)[C@@H]1CS2)N1CCOCC1	110%
CC(=O)OC[C@@]1(C)C2CC[C@]3(C)C(CC=C4C5CC(C)(C)CC[C@]5(C(=O)Nc5ccc(C)cc5)CC[C@]43C)[C@@]2(C)C[C@@H](OC(C)=O)[C@@H]1OC(C)=O (stereo not given in full)	24.7%
C[C@H](Nc1nc(NCCc2ccccc2)nc2ccccc12)c1ccccc1	-83.7% (active)
COc1ccc(-c2nc3cc(C)ccc3n2CC(=O)N=Nc2c(O)[nH]c3ccc(OC)cc23)cc1	-97.4% (active)
O=C(CN1C(=O)/C(=C/c2ccccc2F)SC1=S)N1CCOCC1	45.3%
C=C1CC[C@@H]2[C@]3(C)COC(c4cn[nH]c4-c4ccccc4)O[C@@H]3CC[C@@]2(C)[C@@H]1C/C=C1/C(=O)OCC1O (stereo not given in full)	-20.3% (active)
C=C1CCC2C3(C)COC(c4cc(F)cc(F)c4)OC3CCC2(C)C1CC(O)C1=CCOC1=O (stereo not given)	-33.8% (active)

Structure (SMILES)	growth
CC(=O)OC[C@@]1(C)C2CC[C@]3(C)C(CC=C4C5CC(C)(C)CC[C@]5(C(=O)Nc5ccc(Br)cc5)CC[C@]43C)[C@@]2(C)C[C@@H](OC(C)=O)[C@@H]1OC(C)=O (stereo not given in full)	24.6%
Cc1ccc(-n2c(-c3cc4ccccc4nc3Cl)noc2=O)cc1	86%
Cc1ccc(C(=O)C(c2c[nH]c3ccccc23)c2c[nH]c3ccccc23)cc1	-62.3% (active)
O=C(O)Cn1c(O)c(/C=C2/C=c3cc4c(cc3=NC2=O)OCCO4)sc1=S	103%
CN(C)CCn1c2ccccc2c2nc3ccc([N+](=O)[O-])cc3nc21	0.47% (active)
Cc1ccc(NC(=O)[C@]23CCC(C)(C)CC2C2=CCC4[C@@]5(C)C[C@@H](O)[C@H](O)[C@@](C)(CO)C5CC[C@@]4(C)[C@]2(C)CC3)cc1 (stereo not given in full)	6.55% (active)
C#CCOc1ccc(/C=N/Nc2nc(-c3cc4cc(Br)ccc4oc3=O)cs2)cc1OC	71.5%
COc1cc2oc(-c3cccc(NC(=O)[C@H](CC(N)=O)NC(=O)OC(C)(C)C)c3)cc(=O)c2c(OC)c1OC	89.3%
N#Cc1c(-c2cccc3ccccc23)cc(-c2cccc(OCC(=O)O)c2)[nH]c1=O	103%
CN1CCc2c(sc3ncnc(N/N=C/c4ccc(Cl)cc4Cl)c23)C1	-64.1% (active)
C=C1CC[C@@H]2[C@]3(C)COC(c4cn[nH]c4-c4cccc(Br)c4)O[C@@H]3CC[C@@]2(C)[C@@H]1C/C=C1/C(=O)OCC1O (stereo not given in full)	-95.9% (active)
C#CCOc1cc(N(CC)CC)ccc1C(C(=O)NC(C)(C)C)N(C(=O)C1CCc2cc(F)ccc2O1)c1ccc(Br)cc1 (stereo not given)	35.6%
COc1ccc(C(=O)/C=C/c2ccc(Oc3nc(Nc4ccc(F)cc4)nc(N(C)C)n3)c(OC)c2)cc1	0.959% (active)
CN1CCN(c2ccc3c(c2)nc(NNC(=O)c2ncccn2)c2cccn23)CC1	0.844% (active)
C=C1CCC2C3(C)COC(c4ccco4)OC3CCC2(C)C1CC(Sc1ccccc1)C1=CCOC1=O (stereo not given)	12%
Cn1cc(-c2cc(N)n3nc(-c4cn(C)c5ccc(Cl)cc45)cc3n2)c2ccccc21	104%
N#Cc1c(-c2ccc(Br)cc2)nc2n[nH]c(-c3ccc(Br)cc3)c2c1-c1ccc(C(F)(F)F)cc1	6.76% (active)
O=C1N/C(=N\c2nccs2)S/C1=C\C=C/c1ccccc1	12.1%
O=C1Nc2cc(Cl)ccc2/C1=C/c1cccc(OCc2ccccn2)c1	0.558% (active)
Cn1cc(-c2cc(N)n3nc(-c4c[nH]c5ccccc45)cc3n2)c2cc(Br)cnc21	-90.7% (active)
